This note sets out measurements from the supplement of paper PMC9262897, “Low-cost anti-mycobacterial drug discovery using engineered E. coli” (Nature Communications, 2022).

Where a name gives a salt, the structure may show the parent alone. ± gives the standard deviation of the averaged measurements.

What all share (test): growth (OD600 after 10 h); higher = more growth (less inhibition)
Assay [1] concerns E. coli TESEC Alr+ wild-type control. To be noted: compound 0.1 mM; raw OD600 reference: median of DMSO wells 0.241, cell-free background 0.041. Here is the method: (§1)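 TESEC Mtb Alr E. coli, or the Alr+ wild-type control, in 384-well plates with Prestwick library compounds at 0.1 mM and 1% DMSO, across arabinose induction levels of 1E3 to 1E7 nM. Growth is read as OD600 after 10 h at 37 °C in triplicate biological replicates.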

Assay [2] concerns E. coli TESEC Mtb Alr. The conditions noted are these: compound 0.1 mM. The protocol:
as §1

In another assay the test system is E. coli TESEC Mtb Asd. To be noted: compound 0.1 mM. Here is the method:
(§2)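 TESEC E. coli strains in which the native enzyme is deleted and replaced by arabinose-inducible Mtb Asd, DapB, CysH or TrpD, each grown in its selective medium. Strains were screened against the Prestwick library at 0.1 mM and 1% DMSO in 384-well format at low and high arabinose induction. Growth is read as OD600 after 10 h in triplicate.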

Assay [3] relates to E. coli TESEC Alr+ wild-type control. The conditions noted are these: compound 0.1 mM; raw OD600 reference: median of DMSO wells 0.49, cell-free background 0.052. Here is the method:
(§3)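 TESEC Mtb Alr E. coli (ΔaraC ΔtolC ΔentC Δalr ΔdadX, arabinose-inducible Mtb Alr) or the Alr+ wild-type control strain, grown in defined M9-fructose medium without D-alanine in 96-well plates with Prestwick library compounds at 0.1 mM and 1% DMSO. Low Alr induction is 0.1 µM arabinose and high induction is 10 mM arabinose.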

Assay [4] concerns E. coli TESEC Mtb Alr. The conditions noted are these: compound 0.1 mM. The protocol:
as §3
This is another data set of the same source.

For a further assay, the system named is E. coli TESEC Mtb DapB. The conditions noted are these: compound 0.1 mM. Here is the method: as §2
Where [5] appears, read: arabinose 1000 nM, raw OD600 reference: median of DMSO wells 0.294, cell-free background 0.041.
The mark [6] stands for this setting: arabinose 10000 nM, raw OD600 reference: median of DMSO wells 0.264, cell-free background 0.041.
Where [7] appears, read: arabinose 100000 nM, raw OD600 reference: median of DMSO wells 0.201, cell-free background 0.041.
The mark [8] stands for this setting: arabinose 1000000 nM, raw OD600 reference: median of DMSO wells 0.193, cell-free background 0.041.
The mark [9] stands for this setting: arabinose 10000000 nM, raw OD600 reference: median of DMSO wells 0.146, cell-free background 0.041.
[10] abbreviates: arabinose induction (level): High, raw OD600 reference: median of DMSO wells 0.331, cell-free background 0.041.
The mark [11] stands for this setting: arabinose induction (level): Low, raw OD600 reference: median of DMSO wells 0.417, cell-free background 0.041.
Setting [12] is: arabinose 100 nM, raw OD600 reference: median of DMSO wells 0.413, cell-free background 0.052.
The mark [13] stands for this setting: arabinose 10000000 nM, raw OD600 reference: median of DMSO wells […], cell-free background 0.052.

Take `CN[C@@H]1[C@@H](O)[C@@H](O[C@@H]2[C@@H](O)[C@H](O[C@H]3O[C@H](CN)CC[C@H]3N)[C@@H](N)C[C@H]2N)OC[C@]1(C)O.CN[C@@H]1[C@@H](O)[C@@H](O[C@@H]2[C@@H](O)[C@H](O[C@H]3O[C@H]([C@@H](C)N)CC[C@H]3N)[C@@H](N)C[C@H]2N)OC[C@]1(C)O.CN[C@@H]1[C@@H](O)[C@@H](O[C@@H]2[C@@H](O)[C@H](O[C@H]3O[C@H]([C@@H](C)NC)CC[C@H]3N)[C@@H](N)C[C@H]2N)OC[C@]1(C)O` [Gentamicine sulfate]: the growth in assay [1] is 0.0458 ± 0.00049; in the assay on E. coli TESEC Mtb Alr [2] (setting [5]), 0.04643 ± 0.00025; in the assay with E. coli TESEC Mtb Alr [2] (setting [6]), 0.0414 ± 0.00061; in the assay with E. coli TESEC Mtb Alr [2] (setting [7]), 0.0505 ± 0.0026; in the assay with E. coli TESEC Mtb Alr [2] (setting [8]), 0.0448 ± 0.00064; with E. coli TESEC Mtb Alr [2] (setting [9]) it was 0.075 ± 0.001. For the same compound, the growth in the assay with E. coli TESEC Mtb Asd (setting [10]) amounted to 0.134 ± 0.021; in the assay on E. coli TESEC Mtb Asd (setting [11]) it was 0.0693 ± 0.0051; in assay [3] it was 0.0643 ± 0.0096; in the assay on E. coli TESEC Mtb Alr [4] (setting [12]) it was 0.191 ± 0.13; in the assay on E. coli TESEC Mtb Alr [4] (setting [13]), 0.0981 ± 0.037.
As to `Cc1cc(C(C#N)c2ccc(Cl)cc2)c(Cl)cc1NC(=O)c1cc(I)cc(I)c1O` (centres undefined) [Closantel], the growth was determined as 0.067 ± 0.0041 in assay [1]; 0.0633 ± 0.008 in the assay with E. coli TESEC Mtb Alr [2] (setting [5]); 0.0425 ± 0.0013 with E. coli TESEC Mtb Alr [2] (setting [6]); 0.0471 ± 0.0022 in the assay on E. coli TESEC Mtb Alr [2] (setting [7]); 0.0411 ± 0.00058 in the assay on E. coli TESEC Mtb Alr [2] (setting [8]); 0.0539 ± 0.00083 in the assay with E. coli TESEC Mtb Alr [2] (setting [9]). Further, the growth was determined as 0.0773 ± 0.0025 in the assay on E. coli TESEC Mtb Asd (setting [10]), 0.0874 ± 0.0013 with E. coli TESEC Mtb Asd (setting [11]), 0.137 ± 0.042 in the assay with E. coli TESEC Mtb Alr [4] (setting [12]) and 0.145 ± 0.043 with E. coli TESEC Mtb Alr [4] (setting [13]).
With `CCC1(C)CC(=O)NC(=O)C1` [Bemegride], the growth in assay [1] was determined as 0.237 ± 0.0029; in the assay with E. coli TESEC Mtb Alr [2] (setting [5]), 0.299 ± 0.023; with E. coli TESEC Mtb Alr [2] (setting [6]) it was 0.253 ± 0.00095; with E. coli TESEC Mtb Alr [2] (setting [7]) it was 0.227 ± 0.039; in the assay with E. coli TESEC Mtb Alr [2] (setting [8]), 0.191 ± 0.0055; in the assay with E. coli TESEC Mtb Alr [2] (setting [9]) it was 0.135 ± 0.0098. For the same compound, the growth in the assay with E. coli TESEC Mtb Asd (setting [10]) came out at 0.318 ± 0.043; with E. coli TESEC Mtb Asd (setting [11]), 0.46 ± 0.0049; with E. coli TESEC Mtb DapB (arabinose induction (level): High, raw OD600 reference: median of DMSO wells […], cell-free background 0.041), 0.2 ± 0.0046; in the assay with E. coli TESEC Mtb DapB (arabinose induction (level): Low, raw OD600 reference: median of DMSO wells 0.227, cell-free background 0.041), 0.23 ± 0.013; in the assay on E. coli TESEC Mtb Alr [4] (setting [12]) it was 0.4 ± 0.019; in the assay on E. coli TESEC Mtb Alr [4] (setting [13]) it was 0.363 ± 0.02.
On to `C[N+]1(C)CCCC(OC(=O)C(O)(c2ccccc2)c2ccccc2)C1` (centres undefined) [Mepenzolate bromide], for which the growth in assay [1] is 0.235 ± 0.006; in the assay with E. coli TESEC Mtb Alr [2] (setting [5]), 0.307 ± 0.016; in the assay on E. coli TESEC Mtb Alr [2] (setting [6]) it was 0.258 ± 0.0015; in the assay with E. coli TESEC Mtb Alr [2] (setting [7]), 0.203 ± 0.022; with E. coli TESEC Mtb Alr [2] (setting [8]), 0.179 ± 0.0065; in the assay with E. coli TESEC Mtb Alr [2] (setting [9]), 0.137 ± 0.0056. Moreover, the growth in the assay with E. coli TESEC Mtb Asd (setting [10]) came to 0.307 ± 0.038; in the assay on E. coli TESEC Mtb Asd (setting [11]), 0.461 ± 0.02; in the assay with E. coli TESEC Mtb Alr [4] (setting [12]) it was 0.405 ± 0.0053; in the assay with E. coli TESEC Mtb Alr [4] (setting [13]), 0.345 ± 0.014.
With `CC(=O)O[C@H]1CC[C@@]2(C)C(=CC[C@@H]3[C@@H]2CC[C@]2(C)C(=O)CC[C@@H]32)C1` [Dehydroisoandosterone 3-acetate], the growth is 0.198 ± 0.065 in assay [1]; 0.239 ± 0.019 in the assay on E. coli TESEC Mtb Alr [2] (setting [5]); 0.253 ± 0.01 with E. coli TESEC Mtb Alr [2] (setting [6]); 0.144 ± 0.0063 in the assay with E. coli TESEC Mtb Alr [2] (setting [7]); 0.106 ± 0.015 with E. coli TESEC Mtb Alr [2] (setting [8]); 0.134 ± 0.0039 with E. coli TESEC Mtb Alr [2] (setting [9]). Further, the growth is 0.315 ± 0.044 in the assay with E. coli TESEC Mtb Asd (setting [10]), 0.391 ± 0.0042 in the assay with E. coli TESEC Mtb Asd (setting [11]), 0.376 ± 0.012 in the assay with E. coli TESEC Mtb Alr [4] (setting [12]) and 0.0699 ± 0.0044 with E. coli TESEC Mtb Alr [4] (setting [13]).
Take `C[N+](C)(C)CCCCCCCCCC[N+](C)(C)C` [Decamethonium bromide]: the growth in assay [1] is 0.246 ± 0.0085; in the assay on E. coli TESEC Mtb Alr [2] (setting [5]), 0.286 ± 0.015; in the assay on E. coli TESEC Mtb Alr [2] (setting [6]), 0.2525 ± 0.0016; in the assay on E. coli TESEC Mtb Alr [2] (setting [7]), 0.214 ± 0.022; in the assay on E. coli TESEC Mtb Alr [2] (setting [8]), 0.208 ± 0.003; in the assay on E. coli TESEC Mtb Alr [2] (setting [9]), 0.13 ± 0.0017. For the same compound, the growth in the assay with E. coli TESEC Mtb Asd (setting [10]) is 0.369 ± 0.032; in the assay with E. coli TESEC Mtb Asd (setting [11]), 0.444 ± 0.043; with E. coli TESEC Mtb Alr [4] (setting [12]), 0.39 ± 0.017; with E. coli TESEC Mtb Alr [4] (setting [13]), 0.376 ± 0.022.
As to `C[C@]12N[C@H](Cc3ccccc31)c1ccccc12` [Dizocilpine maleate], the growth in assay [1] was found to be 0.2374 ± 0.0019; in the assay with E. coli TESEC Mtb Alr [2] (setting [5]) it was 0.286 ± 0.009; in the assay on E. coli TESEC Mtb Alr [2] (setting [6]), 0.273 ± 0.0096; with E. coli TESEC Mtb Alr [2] (setting [7]), 0.158 ± 0.014; in the assay on E. coli TESEC Mtb Alr [2] (setting [8]), 0.123 ± 0.0042; in the assay on E. coli TESEC Mtb Alr [2] (setting [9]), 0.134 ± 0.0024. Further, the growth in the assay with E. coli TESEC Mtb Asd (setting [10]) was determined as 0.179 ± 0.014; with E. coli TESEC Mtb Asd (setting [11]) it was 0.415 ± 0.059; in assay [3], 0.54 ± 0.094; in the assay on E. coli TESEC Mtb Alr [4] (setting [12]), 0.4169 ± 0.0029; in the assay on E. coli TESEC Mtb Alr [4] (setting [13]), 0.304 ± 0.01.
